Test results: PubChem BioAssay (EPA / NIEHS)
Active and inactive are the calls of the source. The calls were made as follows: active = hit-call score of the fitted dose curve at least 0.9, where 1 is the maximum; inactive = score below 0.9.

Legend:
[1] = read-out: Cytochrome P450 (CYP1A1), CYP1A1 (gene 1543); experiment: LTEA_HepaRG_CYP1A1: Life Technologies and Expression Analysis (LTEA) Assay for Cytochrome P450 (CYP1A1) using HepaRG (AID 2283454); conditions: mRNA level, 48 h; actives raise or lower the signal
In short: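 Using HepaRG cultures with 0.5% DMSO as vehicle, eight-concentration exposures (max 100 uM) lasted 48 h. Transcript levels were measured by TaqMan qRT-PCR and normalized to ACTB, GAPDH and POLR2A.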

[2] = read-out: CFLAR gene, CFLAR (gene 8837); experiment: LTEA_HepaRG_CFLAR: Life Technologies and Expression Analysis (LTEA) Assay for CFLAR gene using HepaRG (AID 2283455); conditions: mRNA level, 48 h; actives raise or lower the signal
In short: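 Gain- or loss-of-signal changes in CFLAR transcript were fitted bidirectionally relative to 0.5% DMSO. Cells (HepaRG, duplicate wells) were dosed for 48 h across eight half-log concentrations topping at 100 uM; quantitation by TaqMan qRT-PCR.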

[3] = read-out: Forkhead box O1 (FOXO1), FOXO1 (gene 2308); experiment: LTEA_HepaRG_FOXO1: Life Technologies and Expression Analysis (LTEA) Assay for Forkhead box O1 (FOXO1) using HepaRG (AID 2283456); conditions: mRNA level, 48 h; actives raise or lower the signal
In short: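 Using one lot of HepaRG hepatic cells kept in 0.5% DMSO, the team applied test chemicals in duplicate, half-log dilutions from 100 uM, for 48 h. Expression, normalised to ACTB/GAPDH/POLR2A, was compared with vehicle in either direction.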

[4] = read-out: growth arrest and DNA damage 45 (GADD45A), GADD45A (gene 1647); experiment: LTEA_HepaRG_GADD45A: Life Technologies and Expression Analysis (LTEA) Assay for growth arrest and DNA damage 45 (GADD45A) using HepaRG (AID 2283458); conditions: mRNA level, 48 h; actives raise or lower the signal
In short: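 Eight-point concentration-response in HepaRG cells: 48 h chemical exposure, 0.5% DMSO vehicle, top dose 100 uM. Normalized qRT-PCR mRNA readout with bidirectional fitting relative to DMSO.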

[5] = read-out: Forkhead box O3 (FOXO3), FOXO3 (gene 2309); experiment: LTEA_HepaRG_FOXO3: Life Technologies and Expression Analysis (LTEA) Assay for Forkhead box O3 (FOXO3) using HepaRG (AID 2283459); conditions: mRNA level, 48 h; actives raise or lower the signal
In short: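 Gene-expression endpoint: FOXO3 transcript level by qRT-PCR in HepaRG cultures treated 48 h with chemicals up to 100 uM (half-log, 0.5% DMSO vehicle).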

[6] = read-out: ABC Transporter (ABCB1), ABCB1 (gene 5243); experiment: LTEA_HepaRG_ABCB1: Life Technologies and Expression Analysis (LTEA) Assay for ABC Transporter (ABCB1) using HepaRG (AID 2283460); conditions: mRNA level, 48 h; actives raise or lower the signal
In short: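 Human liver HepaRG line treated 48 h with up to 100 uM compound (eight half-log points, 0.5% DMSO); ABCB1 mRNA change fitted bidirectionally against DMSO controls.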

[7] = read-out: growth arrest and DNA damage 45 (GADD45B), GADD45B (gene 4616); experiment: LTEA_HepaRG_GADD45B: Life Technologies and Expression Analysis (LTEA) Assay for growth arrest and DNA damage 45 (GADD45B) using HepaRG (AID 2283461); conditions: mRNA level, 48 h; actives raise or lower the signal
In short: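 Human HepaRG monolayers receive chemicals for 48 h at eight half-log concentrations, highest 100 uM, in 0.5% DMSO. Expression is measured by TaqMan qRT-PCR and normalized to ACTB, GAPDH and POLR2A.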

[8] = read-out: ABC Transporter (ABCC3), ABCC3 (gene 8714); experiment: LTEA_HepaRG_ABCC3: Life Technologies and Expression Analysis (LTEA) Assay for ABC Transporter (ABCC3) using HepaRG (AID 2283462); conditions: mRNA level, 48 h; actives raise or lower the signal
In short: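 Transcriptional change of ABCC3 in HepaRG after 48 h treatment, determined by qRT-PCR normalized to endogenous controls. Concentrations spanned eight half-log steps to 100 uM in 0.5% DMSO.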

[9] = read-out: ABC Transporter (ABCB11), ABCB11 (gene 8647); experiment: LTEA_HepaRG_ABCB11: Life Technologies and Expression Analysis (LTEA) Assay for ABC Transporter (ABCB11) using HepaRG (AID 2283463); conditions: mRNA level, 48 h; actives raise or lower the signal
In short: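 Using HepaRG cultures held in 0.5% DMSO, chemicals were tested at half-log dilutions from 100 uM for 48 h. Induction or suppression of ABCB11 mRNA, normalized to ACTB, GAPDH and POLR2A, was fitted bidirectionally against vehicle.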

[10] = read-out: ABC Transporter (ABCC2), ABCC2 (gene 1244); experiment: LTEA_HepaRG_ABCC2: Life Technologies and Expression Analysis (LTEA) Assay for ABC Transporter (ABCC2) using HepaRG (AID 2283464); conditions: mRNA level, 48 h; actives raise or lower the signal
In short: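 After plating and 48 h culture, HepaRG medium is replaced with serum-free induction medium and chemicals are added (8 concentrations, max 100 uM, 0.5% DMSO) for 48 h. Total RNA then undergoes qRT-PCR for ABCC2 with housekeeping normalization.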

[11] = read-out: Broad substrate specificity ATP-binding cassette transporter ABCG2 (Homo sapiens) (UniProt Q9UNQ0); experiment: LTEA_HepaRG_ABCG2: Life Technologies and Expression Analysis (LTEA) Assay for ABC Transporter (ABCG2) using HepaRG (AID 2283465); conditions: mRNA level, 48 h; actives raise or lower the signal
In short: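 Gene expression of ABCG2 in HepaRG liver cells is quantified by qRT-PCR following 48 h exposure across an eight-point series topping at 100 uM. Values come from bidirectional fitting relative to DMSO vehicle.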

[12] = read-out: ATP-citrate lyase (ACLY), ACLY (gene 47); experiment: LTEA_HepaRG_ACLY: Life Technologies and Expression Analysis (LTEA) Assay for ATP-citrate lyase (ACLY) using HepaRG (AID 2283466); conditions: mRNA level, 48 h; actives raise or lower the signal
In short: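 ACLY expression changes in human HepaRG liver cells are quantified by qRT-PCR after 48 h exposure to test chemicals (maximum 100 uM, half-log steps). Values are fitted in both directions relative to 0.5% DMSO vehicle.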

[13] = read-out: Peroxisomal acyl-coenzyme A oxidase 1 (ACOX1) gene, ACOX1 (gene 51); experiment: LTEA_HepaRG_ACOX1: Life Technologies and Expression Analysis (LTEA) Assay for Peroxisomal acyl-coenzyme A oxidase 1 (ACOX1) gene using HepaRG (AID 2283467); conditions: mRNA level, 48 h; actives raise or lower the signal
In short: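 Human HepaRG hepatic cultures, 48 h treatment with test chemicals up to 100 uM. ACOX1 expression read by qRT-PCR relative to 0.5% DMSO vehicle.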

[14] = read-out: Alkaline Phosphatase, Placental (ALPP) gene, ALPP (gene 250); experiment: LTEA_HepaRG_ALPP: Life Technologies and Expression Analysis (LTEA) Assay for Alkaline Phosphatase, Placental (ALPP) gene using HepaRG (AID 2283468); conditions: mRNA level, 48 h; actives raise or lower the signal;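 as to AC50: differentiated human HepaRG liver cells in serum-free induction medium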
In short: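 Using human liver HepaRG cells, chemicals are tested in duplicate over 48 h at half-log concentrations topping at 100 uM; phenobarbital 1 mM serves as induction control. ALPP mRNA change by qRT-PCR, bidirectional fit against vehicle.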

[15] = read-out: Bcl-2 (BAD) gene, BAD (gene 572); experiment: LTEA_HepaRG_BAD: Life Technologies and Expression Analysis (LTEA) Assay for Bcl-2 (BAD) gene using HepaRG (AID 2283469); conditions: mRNA level, 48 h; actives raise or lower the signal
In short: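 Activity values reflect up- or down-regulation of BAD mRNA in human HepaRG hepatic cells treated 48 h in serum-free medium, with eight-point half-log dosing capped at 100 uM and 0.5% DMSO vehicle.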

[16] = read-out: Bcl-2 (BAX) gene, BAX (gene 581); experiment: LTEA_HepaRG_BAX: Life Technologies and Expression Analysis (LTEA) Assay for Bcl-2 (BAX) gene using HepaRG (AID 2283470); conditions: mRNA level, 48 h; actives raise or lower the signal
In short: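 Human HepaRG cells treated in duplicate for 48 h across eight concentrations (max 100 uM, 0.5% DMSO); BAX expression measured by qRT-PCR.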

[17] = read-out: adenosine kinase (ADK) gene, ADK (gene 132); experiment: LTEA_HepaRG_ADK: Life Technologies and Expression Analysis (LTEA) Assay for adenosine kinase (ADK) gene using HepaRG (AID 2283471); conditions: mRNA level, 48 h; actives raise or lower the signal
In short: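 HepaRG (human liver), 48 h chemical exposure, 8-pt half-log series, top 100 uM, 0.5% DMSO vehicle. Readout: ADK mRNA by qRT-PCR vs housekeeping genes; bidirectional curve fit relative to DMSO baseline.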

[18] = read-out: Alpha-fetoprotein (AFP) gene, AFP (gene 174); experiment: LTEA_HepaRG_AFP: Life Technologies and Expression Analysis (LTEA) Assay for Alpha-fetoprotein (AFP) gene using HepaRG (AID 2283472); conditions: mRNA level, 48 h; actives raise or lower the signal
In short: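 Measures AFP mRNA change in HepaRG after 48 h chemical exposure (8 half-log concentrations, highest 100 uM, 0.5% DMSO). Fold change relative to DMSO, fitted in both directions.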

BCL2L11 (gene 10018) = experiment: LTEA_HepaRG_BCL2L11: Life Technologies and Expression Analysis (LTEA) Assay for Bcl-2 (BCL2L11) gene using HepaRG (AID 2283473); conditions: mRNA level, 48 h; actives raise or lower the signal
In short: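 Human hepatic HepaRG cultures are treated 48 h with test chemicals (maximum 100 uM, 0.5% DMSO vehicle). Expression of BCL2L11 is measured by qRT-PCR against ACTB, GAPDH and POLR2A, with activity in either direction scored relative to vehicle.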

[19] = CEETOX_H295R_TESTO: CeeTox H295R High-throughput Steroidogenesis Assay for Testosterone (TESTO) (AID 2283457); conditions: actives raise or lower the signal;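 as to AC50: cells exposed to chemicals for 48 h before medium collection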
In short: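 Steroidogenesis in H295R cells following OECD 456 with minor changes; 48 h exposure. Medium testosterone by HPLC-MS/MS, DMSO as baseline, with MTT viability run in parallel.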

Measured: AC50

Chain of Broad substrate specificity ATP-binding cassette transporter ABCG2 (Homo sapiens) (Q9UNQ0 whole entry, looked up): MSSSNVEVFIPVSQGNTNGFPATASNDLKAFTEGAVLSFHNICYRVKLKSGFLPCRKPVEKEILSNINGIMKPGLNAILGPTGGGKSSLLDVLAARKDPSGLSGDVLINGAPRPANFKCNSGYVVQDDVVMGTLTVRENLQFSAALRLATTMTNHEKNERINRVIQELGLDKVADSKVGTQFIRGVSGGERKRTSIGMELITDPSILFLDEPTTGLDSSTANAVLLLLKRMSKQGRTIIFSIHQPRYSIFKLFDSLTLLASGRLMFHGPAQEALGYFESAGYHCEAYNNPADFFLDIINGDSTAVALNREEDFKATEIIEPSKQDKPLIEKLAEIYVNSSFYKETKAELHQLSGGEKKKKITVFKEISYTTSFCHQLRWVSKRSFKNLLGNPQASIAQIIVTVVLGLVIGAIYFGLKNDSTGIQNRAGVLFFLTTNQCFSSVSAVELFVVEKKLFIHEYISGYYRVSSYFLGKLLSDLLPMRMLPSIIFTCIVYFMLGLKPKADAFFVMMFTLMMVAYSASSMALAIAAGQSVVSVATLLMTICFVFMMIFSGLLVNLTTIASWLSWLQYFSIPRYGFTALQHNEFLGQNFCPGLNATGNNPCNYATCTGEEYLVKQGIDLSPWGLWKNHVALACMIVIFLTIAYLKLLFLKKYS

CCCCN(CC)c1c([N+](=O)[O-])cc(C(F)(F)F)cc1[N+](=O)[O-]
active: [1] 35.4 µM
not listed: [19]
inactive: all other assays above

CCOP(=S)(OCC)Oc1cc(C)nc(C(C)C)n1
active: [1] 33 µM
not listed: [19]
inactive: all other assays above

CCCSP(=O)(OCC)Oc1ccc(Br)cc1Cl (stereo not given)
active: [1] 29.4 µM
not listed: [12] | [19]
inactive: all other assays above

CC[C@H](C)[C@H]1O[C@]2(C=C[C@@H]1C)C[C@@H]1C[C@@H](C/C=C(\C)[C@@H](O[C@H]3C[C@H](OC)[C@@H](O[C@H]4C[C@H](OC)[C@@H](NC)[C@H](C)O4)[C@H](C)O3)[C@@H](C)/C=C/C=C3\CO[C@@H]4[C@H](O)C(C)=C[C@@H](C(=O)O1)[C@]34O)O2
active: [1] 13.4 µM | [2] 16.9 µM | [3] 27.9 µM | [6] 23 µM | [7] 50 µM | [8] 31.6 µM | [9] 39.6 µM | [10] 13.3 µM | [11] 14.4 µM | [13] 13 µM | [14] 11.9 µM | [16] 50 µM | [17] 50 µM | [18] 87.7 µM | BCL2L11 (gene 10018) 12.5 µM
inactive: [4] | [5] | [12] | [15]

CCOP(=S)(OCC)OC(Cl)C(Cl)(Cl)Cl (stereo not given)
active: [1] 74.3 µM
not listed: [12] | [19]
inactive: all other assays above

COP(=O)(NC(C)=O)SC (stereo not given)
not listed: [12] | [19]
inactive: all other assays above

CCOP(=S)(OCC)Oc1ccc2c(C)c(Cl)c(=O)oc2c1
active: [1] 6.37 µM | [6] 12.9 µM | [11] 13.3 µM | [14] 50 µM | [18] 36.6 µM
not listed: [12] | [19]
inactive: all other assays above

CCC(=O)Nc1ccc(Cl)c(Cl)c1
active: [1] 32.1 µM | [19] 2.93 µM | [10] 50 µM | [14] 50 µM
not listed: [11] | [12]
inactive: all other assays above

CCc1cccc(CC)c1N(COC)C(=O)CCl
active: [1] 50 µM
not listed: [12] | [19]
inactive: all other assays above

CC(COc1ccc(Oc2ccccc2)cc1)Oc1ccccn1 (stereo not given)
active: [1] 77.4 µM | [10] 29.2 µM | [18] 38.9 µM
not listed: [11]
inactive: all other assays above

COc1ccc(C(=CC(=O)N2CCOCC2)c2ccc(Cl)cc2)cc1OC
active: [1] 50 µM | [19] 32.8 µM | [10] 11 µM
not listed: [12]
inactive: all other assays above

Cc1cc(C2CC2)nc(Nc2ccccc2)n1
active: [1] 0.52 µM | [9] 74.6 µM
not listed: [12] | [19]
inactive: all other assays above

CN1COCN(Cc2cnc(Cl)s2)C1=N[N+](=O)[O-]
not listed: [19]
inactive: all other assays above
